# Measurements: publication PMC5540273 (PLoS ONE, 2017)
# How the values were obtained:
# Details in all cases: concentration: 1 μM, replicates: in singlicate; n = 1
# [1] = system: CAMK2D
# [2] = system: CAMK2G
# [3] = system: CAMK4
# [4] = system: CAMKK1
# [5] = system: CAMKK2
# [6] = system: CASK
# [7] = system: T1, CDC2L1
# T1 construct: gene CDK11B
# [8] = system: CDC2L2
# [9] = system: T2, CDC2L5
# T2 construct: gene CDK13
# [10] = system: T3, CDK11
# T3 construct: gene CDK19
# [11] = system: CDK2
# [12] = system: CDK3
# [13] = system: CDK4-cyclinD1
# [14] = system: CDK4-cyclinD3
# [15] = system: CDK4
# [16] = system: CDK5
# [17] = system: CDK7
# [18] = system: CDK8
# [19] = system: CDK9
# [20] = system: CDKL1
# 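Note: KINOMEscan kinase panel screen.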
structure (smiles),measurement,setting,value
Fc1cccc(COc2ccc(Nc3ncnc4sc(-c5ccc[nH]5)cc34)cc2Cl)c1 [GW707818],%Inh,[1],7%
same,%Inh,[2],0%
same,%Inh,[3],5%
same,%Inh,[4],0%
same,%Inh,[5],16%
same,%Inh,[6],15%
same,%Inh,[7],20%
same,%Inh,[8],15%
same,%Inh,[9],0%
same,%Inh,[10],5%
same,%Inh,[11],0%
same,%Inh,[12],10%
same,%Inh,[13],0%
same,%Inh,[14],11%
same,%Inh,[15],17%
same,%Inh,[16],0%
same,%Inh,[17],0%
same,%Inh,[18],31%
same,%Inh,[19],14%
same,%Inh,[20],6%
NC(=O)c1sc(-n2cnc3ccccc32)cc1OCc1ccccc1F [GSK1024306],%Inh,[1],0%
same,%Inh,[2],14%
same,%Inh,[3],0%
same,%Inh,[4],0%
same,%Inh,[5],10%
same,%Inh,[6],49%
same,%Inh,[7],0%
same,%Inh,[8],0%
same,%Inh,[9],0%
same,%Inh,[10],8%
same,%Inh,[11],0%
same,%Inh,[12],0%
same,%Inh,[13],0%
same,%Inh,[14],0%
same,%Inh,[15],33%
same,%Inh,[16],0%
same,%Inh,[17],0%
same,%Inh,[18],37%
same,%Inh,[19],0%
same,%Inh,[20],10%
COc1ccc(NC(=O)Nc2ccc(C)c(-c3ccc(C(=O)Nc4ccncc4)cc3)c2)cc1 [GSK1398475],%Inh,[1],0%
same,%Inh,[2],22%
same,%Inh,[3],0%
same,%Inh,[4],3%
same,%Inh,[5],20%
same,%Inh,[6],0%
same,%Inh,[7],0%
same,%Inh,[8],34%
same,%Inh,[9],0%
same,%Inh,[10],4%
same,%Inh,[11],0%
same,%Inh,[12],0%
same,%Inh,[13],0%
same,%Inh,[14],9%
same,%Inh,[15],7%
same,%Inh,[16],0%
same,%Inh,[17],0%
same,%Inh,[18],40%
same,%Inh,[19],0%
same,%Inh,[20],1%
CN1CCC(n2cnc(-c3ccc(F)cc3)c2-c2ccnc(NC3CCNCC3)n2)CC1 [SB-229482],%Inh,[1],7%
same,%Inh,[2],0%
same,%Inh,[3],7%
same,%Inh,[4],14%
same,%Inh,[5],26%
same,%Inh,[6],20%
same,%Inh,[7],0%
same,%Inh,[8],8%
same,%Inh,[9],31%
same,%Inh,[10],0%
same,%Inh,[11],0%
same,%Inh,[12],0%
same,%Inh,[13],33%
same,%Inh,[14],11%
same,%Inh,[15],44%
same,%Inh,[16],4%
same,%Inh,[17],30%
same,%Inh,[18],11%
same,%Inh,[19],0%
same,%Inh,[20],0%
O=c1cc(N2CCOCC2)nc2n(Cc3cccc(Cl)c3)ccn12 [GSK2296823],%Inh,[1],0%
same,%Inh,[2],3%
same,%Inh,[3],0%
same,%Inh,[4],17%
same,%Inh,[5],0%
same,%Inh,[6],3%
same,%Inh,[7],0%
same,%Inh,[8],6%
same,%Inh,[9],0%
same,%Inh,[10],0%
same,%Inh,[11],0%
same,%Inh,[12],3%
same,%Inh,[13],0%
same,%Inh,[14],13%
same,%Inh,[15],0%
same,%Inh,[16],0%
same,%Inh,[17],0%
same,%Inh,[18],0%
same,%Inh,[19],0%
same,%Inh,[20],9%
Cc1cccc(-c2nc(Nc3ccc4[nH]nnc4c3)c3ccccc3n2)n1 [GW867587],%Inh,[1],0%
same,%Inh,[2],0%
same,%Inh,[3],0%
same,%Inh,[4],0%
same,%Inh,[5],0%
same,%Inh,[6],4%
same,%Inh,[7],0%
same,%Inh,[8],0%
same,%Inh,[9],0%
same,%Inh,[10],0%
same,%Inh,[11],0%
same,%Inh,[12],15%
same,%Inh,[13],0%
same,%Inh,[14],0%
same,%Inh,[15],0%
same,%Inh,[16],0%
same,%Inh,[17],0%
same,%Inh,[18],30%
same,%Inh,[19],0%
same,%Inh,[20],0%
Cn1ccc2ncnc(Nc3ccc(Oc4cccc(Cl)c4)c(Cl)c3)c21,%Inh,[1],5%
same,%Inh,[2],8%
same,%Inh,[3],0%
same,%Inh,[4],11%
same,%Inh,[5],9%
same,%Inh,[6],9%
same,%Inh,[7],22%
same,%Inh,[8],5%
same,%Inh,[9],13%
same,%Inh,[10],5%
same,%Inh,[11],0%
same,%Inh,[12],0%
same,%Inh,[13],0%
same,%Inh,[14],0%
same,%Inh,[15],0%
same,%Inh,[16],21%
same,%Inh,[17],14%
same,%Inh,[18],22%
same,%Inh,[19],15%
same,%Inh,[20],10%
C[C@H]1CC[C@@H](C(=O)Nc2ccccc2)CN1c1cc(-c2ccc3c(N)n[nH]c3c2)nc(N)n1 [GSK2283293],%Inh,[1],3%
same,%Inh,[2],16%
same,%Inh,[3],0%
same,%Inh,[4],7%
same,%Inh,[5],15%
same,%Inh,[6],4%
same,%Inh,[7],0%
same,%Inh,[8],13%
same,%Inh,[9],0%
same,%Inh,[10],0%
same,%Inh,[11],0%
same,%Inh,[12],0%
same,%Inh,[13],0%
same,%Inh,[14],0%
same,%Inh,[15],0%
same,%Inh,[16],0%
same,%Inh,[17],0%
same,%Inh,[18],14%
same,%Inh,[19],0%
same,%Inh,[20],22%
CS(=O)(=O)CCNCc1ccc(-c2ccc3ncnc(Nc4ccc(OCc5ccccc5)c(Cl)c4)c3c2)o1.Cl [GW574783],%Inh,[1],4%
same,%Inh,[2],11%
same,%Inh,[3],0%
same,%Inh,[4],0%
same,%Inh,[5],0%
same,%Inh,[6],3%
same,%Inh,[7],0%
same,%Inh,[8],0%
same,%Inh,[9],0%
same,%Inh,[10],15%
same,%Inh,[11],5%
same,%Inh,[12],10%
same,%Inh,[13],21%
same,%Inh,[14],0%
same,%Inh,[15],0%
same,%Inh,[16],0%
same,%Inh,[17],0%
same,%Inh,[18],43%
same,%Inh,[19],0%
same,%Inh,[20],0%
Nc1n[nH]c2nnc(-c3ccccc3)cc12 [SB-517389],%Inh,[1],2%
same,%Inh,[2],0%
same,%Inh,[3],0%
same,%Inh,[4],0%
same,%Inh,[5],0%
same,%Inh,[6],18%
same,%Inh,[7],0%
same,%Inh,[8],0%
same,%Inh,[9],0%
same,%Inh,[10],0%
same,%Inh,[11],0%
same,%Inh,[12],20%
same,%Inh,[13],0%
same,%Inh,[14],22%
same,%Inh,[15],0%
same,%Inh,[16],0%
same,%Inh,[17],0%
same,%Inh,[18],0%
same,%Inh,[19],21%
same,%Inh,[20],0%
CC(C)(C)c1ccc(-n2cnc3c(N)ncnc32)cc1 [SKF-97263],%Inh,[1],2%
same,%Inh,[2],0%
same,%Inh,[3],0%
same,%Inh,[4],0%
same,%Inh,[5],0%
same,%Inh,[6],12%
same,%Inh,[7],0%
same,%Inh,[8],0%
same,%Inh,[9],0%
same,%Inh,[10],10%
same,%Inh,[11],0%
same,%Inh,[12],3%
same,%Inh,[13],0%
same,%Inh,[14],0%
same,%Inh,[15],0%
same,%Inh,[16],0%
same,%Inh,[17],0%
same,%Inh,[18],0%
same,%Inh,[19],0%
same,%Inh,[20],0%
